Test results: PubChem BioAssay (NCATS)
Inconclusive results are not listed. The source made the active and inactive calls. Calls come from the whole dose curve; as a rule, active = well fitted inhibition curve with a large enough effect; inconclusive = small, poorly fitted or top-dose-only effect; inactive = flat fitted curve, though single readings scatter.

Assays:
Test in all cases: Cytotoxic Profiling of Annotated Libraries Using Quantitative High-Throughput Screening (AID 1296008); note: nearly all actives have a fitted effect of over 60% in size
Settings in all cases: Five cell lines viability, CellTiter-Glo ATP luminescence, 48-72 h; max response: stronger effect = lower value
[1] = test system: CRL-7250
Summary of the method: (§1)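 Cytotoxicity was measured as CellTiter-Glo ATP luminescence, read after 10 min at room temperature. Compound treatment of the cells lasted 48 or 72 hr at 37 degrees Celsius in a qHTS format.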

[2] = test system: HEK293
Summary of the method: as §1

[3] = test system: HaCat
Summary of the method: as §1

[4] = test system: KB-3-1
Summary of the method: as §1
% is set by controls: 0 for no effect and ±100 for the full control effect; potency is the fitted concentration of half-maximal effect.

O=C(OC[C@H]1O[C@H](O[C@]2(CO)O[C@H](CO)[C@@H](O)[C@@H]2O)[C@H](O)[C@@H](O)[C@@H]1O)c1ccccc1
inactive: max response [1] -1.41% | max response [2] 1.14% | max response [3] 0.397% | max response [4] 8.19%

c1ccc(-c2ncc(CN3CCN(c4ncccn4)CC3)[nH]2)cc1
inactive: max response [1] -0.931% | max response [2] 0.625% | max response [3] 0.273% | max response [4] -2.29%

C=C1[C@H](OC(C)=O)[C@H]2[C@@H](OC(C)=O)[C@](C)(OC(C)=O)C[C@]2(OC(C)=O)C(=O)[C@H](C)/C=C/C(C)(C)C(=O)[C@H](OC(=O)C(C)CC)[C@H]1OC(C)=O (stereo partly specified)
inactive: max response [1] -1.41% | max response [2] 1.43% | max response [3] -2.99% | outcome [4]

O=C(N/N=C/c1ccc(O)c(O)c1)c1cc2ccccc2cc1O
inactive: max response [1] -27.6% | outcome [2] | max response [3] -0.414% | max response [4] 7.95%

Cc1ccc(NC(=O)C(=O)NC2CC(C)(C)NC(C)(C)C2)cc1
inactive: outcome [1] | max response [2] 1.35% | max response [3] -22.4% | max response [4] -0.25%

CN1CCc2nc(C(=O)N[C@@H]3C[C@@H](C(=O)N(C)C)CC[C@@H]3NC(=O)C(=O)Nc3ccc(Cl)cn3)sc2C1
inactive: max response [1] 3.08% | max response [2] -78.6% | max response [3] -24.6% | max response [4] -42%

O=C(Nc1ccccc1-c1cn2c(CN3CCNCC3)csc2n1)c1ccc2ccccc2n1
inactive: outcome [1] | max response [2] -4.98% | max response [3] -14.7% | max response [4] 2.25%

C[C@@H]1CC[C@]2(C(=O)O)CC[C@]3(C)C(=CCC4[C@@]5(C)CC[C@H](O)C(C)(C)C5C(O)C[C@]43C)[C@@H]2[C@]1(C)O (stereo partly specified)
inactive: max response [1] -5.69% | max response [2] 4.01% | max response [3] -8.55% | max response [4] 7.38%

CCOC(=O)Nc1cc(-c2ccc(C)c(NS(C)(=O)=O)c2)nn2c(C)nnc12
active: Potency [1] 7310 nM | Potency [2] 4110 nM | Potency [3] 651 nM | Potency [4] 10300 nM

C[C@H](N)C(=O)N[C@@H](Cc1ccc(O)cc1)C(=O)N1CCC[C@H]1C(=O)NCC(=O)N[C@@H](CCCCN)C(=O)N[C@@H](Cc1ccccc1)C(N)=O
inactive: outcome [1] | max response [2] 2.75% | max response [3] -13.5% | outcome [4]

Cc1ccccc1CN1C2=NCCN2C(=O)C2=C1CCN(Cc1ccccc1)C2
inactive: max response [1] -16.8% | max response [2] -7.79% | max response [3] -42.7% | max response [4] -23.4%

COc1ccc(N2CCOCC2)c2sc(NC(=O)N3CCC(C)(O)CC3)nc12
inactive: max response [1] 0.434% | max response [2] -6.66% | max response [3] 3.93% | outcome [4]

COc1cccc(-c2cc(NCc3ccc4c(c3)OCO4)nc(N)n2)c1
inactive: max response [3] -46.3%
active: Potency [1] 920 nM | Potency [2] 184 nM | Potency [4] 231 nM

O=C(/C=C/c1ccc(O)cc1)N[C@@H](Cc1ccc(O)cc1)C(=O)O
inactive: max response [1] -6.91% | max response [2] -7.32% | max response [3] 1.92% | max response [4] -2.01%

CC(C)(C)NC(=O)[C@@H](c1cccnc1)N(C(=O)c1ccco1)c1ccc(C(C)(C)C)cc1
inactive: max response [1] 4.34% | max response [2] -16.3% | max response [3] -16.4% | outcome [4]

CC1(C(=O)O)CCCC2(C)C3CCC4CC3(CCC12)CC4=O (stereo unspecified)
inactive: max response [1] -1.87% | max response [2] 0.827% | max response [3] 2.83% | max response [4] -1.11%

CC1=CC(=O)C2C(C)(C)CCC[C@]2(C)[C@H]1CO (stereo partly specified)
inactive: max response [1] -14.4% | max response [2] 1.55% | max response [3] -11.3% | max response [4] 2.57%

CC1(c2nc3c(C(N)=O)cccc3[nH]2)CCCN1 (stereo unspecified)
inactive: max response [1] -7.72% | max response [2] -22.9% | max response [3] -9.07% | outcome [4]

CC(C)=CCC[C@](C)(O[C@@H]1O[C@H](CO[C@@H]2O[C@H](CO)[C@@H](O)[C@H](O)[C@H]2O)[C@@H](O)[C@H](O)[C@H]1O)C1CC[C@]2(C)[C@@H]1[C@H](O)CC1[C@@]3(C)CC[C@H](O[C@@H]4O[C@H](CO)[C@@H](O)[C@H](O)[C@H]4O[C@@H]4O[C@H](CO)[C@@H](O)[C@H](O)[C@H]4O)C(C)(C)[C@@H]3CC[C@]12C (stereo partly specified)
inactive: max response [1] -3.43% | max response [2] 0.0713% | max response [3] 3.42% | max response [4] -1.36%
